By AC50 is commonly meant the midpoint of the concentration-response curve, whichever way the signal moves.

Where “and” joins values, the source holds several entries; their conditions need not be identical. Equal entries are not always repeated. Records with an inconclusive call do not appear. The source holds several records for some structures; these can differ, active in one and inactive in another. Calls of active or inactive are those of the source. The calls were made as follows, unless noted: active = hit-call score of the fitted dose curve at least 0.9, where 1 is the maximum; inconclusive = response in the unintended direction; inactive = score below 0.9.

Assay [1] in a line: ATG_TAL_CIS: Attagene CIS-FACTORIAL HepG2 Assay for human TAL Basal Promoter (AID 2282966; active = hit-call score of the fitted dose curve at least 0.9, where 1 is the maximum; inactive = score below 0.9;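 also: background control endpoint measuring basal TAL promoter reporter mRNA not a specific factor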). The note with it: HepG2 Attagene cis-factorial TAL promoter reporter; actives raise or lower the signal. In outline: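 Background-control endpoint: basal TAL promoter reporter transcripts in transiently transfected HepG2, measured 24 h after dosing. Read-out by RT-PCR with fluorescent primer extension and capillary electrophoresis; gain or loss of signal fitted relative to DMSO.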

Assay [2] can be described thus: ATG_TGFb_CIS: Attagene CIS-FACTORIAL HepG2 Assay for human Transforming Growth Factor (TGF) (AID 2282967; active = hit-call score of the fitted dose curve at least 0.9, where 1 is the maximum; inactive = score below 0.9). Conditions: HepG2 Attagene CIS TGFb reporter, mRNA transcription; actives raise or lower the signal. In outline: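 Multiplexed cis-reporter HepG2 system, 24 h treatment; mRNA induction read by fluorescence after RT-PCR and CE; DMSO negative control, bidirectional curve fitting.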

Assay [3] can be described thus: ATG_VDRE_CIS: Attagene CIS-FACTORIAL HepG2 Assay for human Vitamin D Receptor Element (VDRE) (AID 2282968; active = hit-call score of the fitted dose curve at least 0.9, where 1 is the maximum; inactive = score below 0.9). Conditions: HepG2 VDRE cis-reporter transcription, actives raise or lower the signal. In outline:
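Compounds were applied for 24 h to HepG2 cells transfected with promoter-regulated reporter units. Total RNA was reverse-transcribed, and reporter amplicons were fluorescently labelled and sized by capillary electrophoresis.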

Assay [4] concerns the target Nuclear receptor subfamily 1 group I member 3 (Homo sapiens) (UniProt Q14994). As to the kind of experiment: ATG_CAR_TRANS: Attagene TRANS-FACTORIAL HepG2 Assay for human Constitutive Androstane Receptor (CAR) (AID 2282969).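 Also: activators raise reporter mRNA above DMSO so AC50 marks induction.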 The note with it: HepG2 Attagene TRANS-FACTORIAL CAR reporter. An outline of the steps:
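Transiently transfected HepG2, multiplex TRANS reporters (CAR-Gal4 chimera driving GAL4-UAS reporter). 24 h dosing. Readout: reporter transcript by RT-PCR + capillary electrophoresis, fluorescence intensity; positive direction vs DMSO.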

Assay [5] deals with Estrogen receptor (Homo sapiens) (UniProt P03372). Briefly: ATG_ERa_TRANS: Attagene TRANS-FACTORIAL HepG2 Assay for human Estrogen Receptor alpha (ERa) (AID 2282970). The note with it: HepG2 Attagene TRANS ERa GAL4 reporter, mRNA. In outline:
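Reporter transcripts were measured 24 h after dosing by RT-PCR with fluorescent primer extension and capillary electrophoresis. The system is transiently transfected HepG2 expressing exogenous NR-Gal4 chimeras driving GAL4-UAS reporters; DMSO is the baseline.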

The target in assay [6] is Steroid hormone receptor ERR1 (Homo sapiens) (UniProt P11474). Briefly: ATG_ERRa_TRANS: Attagene TRANS-FACTORIAL HepG2 Assay for human Estrogen-Related Receptor alpha (ERRa) (AID 2282971). Conditions: HepG2 Attagene TRANS reporter, ERRa transactivation. An outline of the steps:
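Reporter transcripts from ERRa-Gal4 chimera activity measured in transiently transfected human HepG2 cells 24 hours after dosing, using RT-PCR with 6-FAM primer extension, HpaI digestion and capillary electrophoresis; DMSO is baseline.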

The target of assay [7] is X-box-binding protein 1 (Homo sapiens) (UniProt P17861). As to the kind of experiment: ATG_Xbp1_CIS: Attagene CIS-FACTORIAL HepG2 Assay for human X-box Binding Protein 1 (XBP1) (AID 2282972; active = hit-call score of the fitted dose curve at least 0.9, where 1 is the maximum; inactive = score below 0.9). The note with it: HepG2 XBP1 cis-element reporter, Attagene multiplex; actives raise or lower the signal. In outline:
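Multiplexed cis-reporter readout in transfected HepG2 liver cells. Exposure lasted 24 hours. Activity in either direction was fitted against DMSO as negative control and baseline.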

Assay [8] can be described thus: ATG_GAL4_TRANS: Attagene TRANS-FACTORIAL HepG2 Assay for GAL4 (Internal Marker) (AID 2282976). The note with it: HepG2 Attagene TRANS GAL4 internal marker reporter. An outline of the steps: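 In transfected human HepG2 liver cells dosed 24 h, GAL4 reporter mRNA serves as a baseline marker. Detection by RT-PCR with fluorescent capillary electrophoresis, activity fitted upward relative to DMSO.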

Assay [9] has as its target Estrogen-related receptor gamma (Homo sapiens) (UniProt P62508). As to the kind of experiment: ATG_ERRg_TRANS: Attagene TRANS-FACTORIAL HepG2 Assay for human Estrogen-Related Receptor gamma (ERRg) (AID 2282977).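 Also: hits increase reporter signal over DMSO so potencies reflect activators.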 Conditions: HepG2 Attagene TRANS reporter, ERRg transactivation. An outline of the steps:
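Exogenous NR-Gal4 chimera activity measured as reporter transcript induction after 24 h in transiently transfected HepG2 cells. RNA reverse-transcribed, PCR-amplified, 6-FAM-labelled and resolved by capillary electrophoresis; increase over DMSO baseline.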

Assay [10] concerns the target Glucocorticoid receptor (Homo sapiens) (UniProt P04150). Briefly: ATG_GR_TRANS: Attagene TRANS-FACTORIAL HepG2 Assay for human Glucocorticoid Receptor (GR) (AID 2282978).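 Also: activators score as hits since higher reporter transcript over DMSO is fitted.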 The note with it: HepG2 Attagene TRANS GR reporter, mRNA transcription. An outline of the steps:
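Transiently transfected HepG2 cells express chimeric NR-GAL4 proteins acting on GAL4-UAS reporter units. Compounds are applied for 24 h. mRNA induction over DMSO is measured by capillary electrophoresis.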

Assay [11] deals with Bile acid receptor (Homo sapiens) (UniProt Q96RI1). Briefly: ATG_FXR_TRANS: Attagene TRANS-FACTORIAL HepG2 Assay for Farnesoid X Receptor (FXR) (AID 2282979).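 Also: hits raise reporter mRNA above DMSO so AC50 marks FXR activation.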 The note with it: HepG2 Attagene TRANS FXR-GAL4 reporter transcription. An outline of the steps: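 Reporter transcripts from transfected HepG2 cells were measured 24 h after dosing, using RT-PCR with capillary electrophoresis of 6-FAM-labelled fragments. The read-out reflects activity of exogenous FXR-Gal4 chimera on GAL4-UAS units, with induction relative to DMSO.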

The target in assay [12] is Oxysterols receptor LXR-alpha (Homo sapiens) (UniProt Q13133). Briefly: ATG_LXRa_TRANS: Attagene TRANS-FACTORIAL HepG2 Assay for human Liver X Receptor alpha (LXRa) (AID 2282980). The note with it: HepG2 Attagene TRANS reporter, LXRa transactivation. In outline: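 Chemical-induced reporter mRNA measured by RT-PCR with fluorescent labelling and capillary electrophoresis after 24 h dosing of transiently transfected HepG2 cells expressing exogenous NR-Gal4 chimeras; increases scored against DMSO baseline.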
Oxysterols receptor LXR-alpha (Homo sapiens), sequence (Q13133 whole entry, looked up, the tested form may be a part): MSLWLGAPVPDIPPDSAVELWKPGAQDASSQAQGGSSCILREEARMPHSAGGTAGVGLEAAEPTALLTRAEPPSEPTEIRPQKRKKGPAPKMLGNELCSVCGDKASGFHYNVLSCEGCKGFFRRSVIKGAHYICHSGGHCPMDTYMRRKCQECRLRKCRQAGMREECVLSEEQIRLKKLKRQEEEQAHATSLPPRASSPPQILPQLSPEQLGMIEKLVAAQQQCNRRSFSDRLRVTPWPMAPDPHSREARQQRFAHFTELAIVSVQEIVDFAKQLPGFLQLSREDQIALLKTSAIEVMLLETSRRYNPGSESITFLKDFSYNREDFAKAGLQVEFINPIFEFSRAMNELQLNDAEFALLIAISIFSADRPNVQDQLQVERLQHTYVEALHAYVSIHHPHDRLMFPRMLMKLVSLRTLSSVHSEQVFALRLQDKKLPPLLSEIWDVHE

Assay [13] has as its target Hepatocyte nuclear factor 4-alpha (Homo sapiens) (UniProt P41235). Briefly: ATG_HNF4a_TRANS: Attagene TRANS-FACTORIAL HepG2 Assay for human Hepatocyte Nuclear Factor 4 alpha (HNF4a) (AID 2282982). Conditions: HepG2 HNF4a transactivation reporter, mRNA readout. In outline:
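Endpoint reflects transcriptional activation of a GAL4-UAS reporter by an HNF4a-GAL4 chimera in transfected HepG2 cells, 24 h post-dosing. Fluorescence from RT-PCR products separated by capillary electrophoresis; DMSO baseline.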

The nature of assay [14]: ATG_M_06_TRANS: Attagene TRANS-FACTORIAL HepG2 Assay for M06 Transcription Factor (Internal Marker) (AID 2282983). Conditions: HepG2 Attagene TRANS M06 internal marker reporter. In outline: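 Background-control reporter readout: after 24 h chemical exposure of transiently transfected HepG2 (GAL4-UAS reporter units), mRNA quantified by RT-PCR with fluorescent labeling and capillary electrophoresis. Gain-of-signal fitting against DMSO baseline.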

A short description of assay [15]: ATG_M_32_TRANS: Attagene TRANS-FACTORIAL HepG2 Assay for M32 Transcription Factor (Internal Marker) (AID 2282984). Conditions: HepG2 Attagene TRANS M32 internal marker reporter. In outline:
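Internal-marker readout from a multiplexed transcription reporter panel. HepG2 cells were transfected with GAL4-UAS reporter units, treated 24 hours, and reporter transcript levels determined by fluorescence after RT-PCR and capillary separation.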

The target of assay [16] is Nuclear receptor subfamily 4 group A member 2 (Homo sapiens) (UniProt P43354). Briefly: ATG_NURR1_TRANS: Attagene TRANS-FACTORIAL HepG2 Assay for human Nuclear Receptor Related Protein 1 (NURR1) (AID 2282985). Conditions: HepG2 Attagene TRANS reporter, mRNA readout. In outline:
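Endpoint: reporter mRNA increase relative to DMSO. HepG2 cells transfected with reporter units, treated 24 h; RNA processed by RT-PCR, labelling, HpaI digestion and capillary electrophoresis.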

Assay [17] deals with Transcriptional activator Myb (Homo sapiens) (UniProt P10242). As to the kind of experiment: ATG_Myb_CIS: Attagene CIS-FACTORIAL HepG2 Assay for human Myeloblastosis (Myb) Proto-Oncogene Transcription Factor (AID 2282986; active = hit-call score of the fitted dose curve at least 0.9, where 1 is the maximum; inactive = score below 0.9). The note with it: HepG2 Attagene CIS-FACTORIAL Myb reporter transcription; actives raise or lower the signal. An outline of the steps: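 Using HepG2 liver cells bearing transiently transfected cis-promoter reporter constructs, the assay measures induction or loss of reporter mRNA after 24 hours of dosing. Detection used fluorescently labeled RT-PCR products separated by capillary electrophoresis.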
Transcriptional activator Myb (Homo sapiens), sequence (P10242 whole entry, looked up): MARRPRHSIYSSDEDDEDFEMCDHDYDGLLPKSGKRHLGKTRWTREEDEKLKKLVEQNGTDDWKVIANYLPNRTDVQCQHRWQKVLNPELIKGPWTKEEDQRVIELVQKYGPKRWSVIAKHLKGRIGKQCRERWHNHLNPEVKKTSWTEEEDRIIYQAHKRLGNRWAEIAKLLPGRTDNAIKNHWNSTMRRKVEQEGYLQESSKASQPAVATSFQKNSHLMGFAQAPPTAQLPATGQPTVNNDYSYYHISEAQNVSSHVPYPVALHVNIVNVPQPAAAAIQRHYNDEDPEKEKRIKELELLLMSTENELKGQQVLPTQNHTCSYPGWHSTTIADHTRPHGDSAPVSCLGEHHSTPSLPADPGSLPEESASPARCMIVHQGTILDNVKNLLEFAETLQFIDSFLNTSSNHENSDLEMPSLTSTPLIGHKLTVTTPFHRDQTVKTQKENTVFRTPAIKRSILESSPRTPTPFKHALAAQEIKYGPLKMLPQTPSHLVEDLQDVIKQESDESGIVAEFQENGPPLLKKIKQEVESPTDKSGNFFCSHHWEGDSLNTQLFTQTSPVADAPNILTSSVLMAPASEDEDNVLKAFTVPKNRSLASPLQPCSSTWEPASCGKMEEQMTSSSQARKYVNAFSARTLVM

Assay [18] in a line: ATG_M_19_TRANS: Attagene TRANS-FACTORIAL HepG2 Assay for M19 Transcription Factor (Internal Marker) (AID 2282974). Conditions: HepG2 Attagene TRANS-FACTORIAL M19 internal marker reporter. An outline of the steps:
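Multiplexed TRANS format: HepG2 liver cells bearing transient GAL4-UAS reporter units, chemical treatment 24 h, reporter transcripts quantified by RT-PCR plus capillary electrophoresis. DMSO defines baseline.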

The target in assay [19] is Nuclear respiratory factor 1 (Homo sapiens) (UniProt Q16656). As to the kind of experiment: ATG_NRF1_CIS: Attagene CIS-FACTORIAL HepG2 Assay for human Nuclear Respiratory Factor 1 (NRF1) Orphan Gene (AID 2282987; active = hit-call score of the fitted dose curve at least 0.9, where 1 is the maximum; inactive = score below 0.9). The note with it: HepG2 NRF1 cis-element reporter, Attagene multiplex; actives raise or lower the signal. An outline of the steps:
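Reporter mRNA induction or loss in HepG2 cells after 24 h dosing; cis-regulated reporter constructs report endogenous transcription-factor activity. Quantified by RT-PCR/capillary electrophoresis fluorescence, DMSO-referenced.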

The target of assay [20] is Oxysterols receptor LXR-beta (Homo sapiens) (UniProt P55055). Briefly: ATG_LXRb_TRANS: Attagene TRANS-FACTORIAL HepG2 Assay for human Liver X Receptor beta (LXRb) (AID 2282981). Conditions: HepG2 Attagene TRANS GAL4-LXRb reporter, mRNA. In outline:
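Multiplexed reporter assay, HepG2, 24 h dosing. Fluorescence of labelled RT-PCR products after capillary electrophoresis gives transcript level; positive fitting direction relative to DMSO.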

X-box-binding protein 1 (Homo sapiens), sequence (P17861 whole entry, looked up): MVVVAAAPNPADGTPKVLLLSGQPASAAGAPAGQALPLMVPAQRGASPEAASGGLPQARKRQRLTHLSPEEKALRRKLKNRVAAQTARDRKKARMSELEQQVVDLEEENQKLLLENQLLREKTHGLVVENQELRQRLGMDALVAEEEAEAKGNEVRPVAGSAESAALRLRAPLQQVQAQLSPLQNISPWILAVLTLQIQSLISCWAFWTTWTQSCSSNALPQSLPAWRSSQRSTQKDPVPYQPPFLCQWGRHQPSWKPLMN
Steroid hormone receptor ERR1 (Homo sapiens), sequence (P11474 whole entry, looked up, the tested form may be a part): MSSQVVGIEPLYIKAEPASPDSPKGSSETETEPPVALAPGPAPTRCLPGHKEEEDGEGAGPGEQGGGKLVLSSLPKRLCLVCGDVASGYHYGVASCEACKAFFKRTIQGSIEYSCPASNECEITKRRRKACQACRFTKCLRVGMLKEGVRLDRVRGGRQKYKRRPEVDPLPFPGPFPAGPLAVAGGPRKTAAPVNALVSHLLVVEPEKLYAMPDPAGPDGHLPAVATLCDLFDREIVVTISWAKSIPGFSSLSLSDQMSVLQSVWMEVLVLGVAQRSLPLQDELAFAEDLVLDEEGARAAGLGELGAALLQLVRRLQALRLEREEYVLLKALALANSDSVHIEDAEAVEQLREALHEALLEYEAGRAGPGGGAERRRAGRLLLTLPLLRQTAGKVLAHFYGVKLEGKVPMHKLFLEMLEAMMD
Estrogen receptor (Homo sapiens), sequence (P03372 whole entry, looked up, the tested form may be a part): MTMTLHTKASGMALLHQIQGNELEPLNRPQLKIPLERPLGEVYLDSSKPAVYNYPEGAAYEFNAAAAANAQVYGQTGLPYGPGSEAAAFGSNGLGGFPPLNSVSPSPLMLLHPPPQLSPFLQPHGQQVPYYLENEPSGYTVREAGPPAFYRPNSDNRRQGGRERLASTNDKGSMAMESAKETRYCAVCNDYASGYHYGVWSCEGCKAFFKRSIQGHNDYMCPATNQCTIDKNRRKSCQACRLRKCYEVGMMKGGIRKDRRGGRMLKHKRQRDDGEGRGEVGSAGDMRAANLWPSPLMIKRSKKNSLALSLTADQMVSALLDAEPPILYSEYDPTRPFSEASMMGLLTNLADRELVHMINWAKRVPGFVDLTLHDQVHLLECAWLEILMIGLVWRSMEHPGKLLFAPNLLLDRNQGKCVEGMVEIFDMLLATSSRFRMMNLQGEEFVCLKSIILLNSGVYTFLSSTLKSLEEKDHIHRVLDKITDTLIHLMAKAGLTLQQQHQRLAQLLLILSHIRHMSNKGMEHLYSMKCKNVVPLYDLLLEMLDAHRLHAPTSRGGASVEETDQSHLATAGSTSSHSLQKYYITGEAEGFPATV
Nuclear receptor subfamily 4 group A member 2 (Homo sapiens), sequence (P43354 whole entry, looked up): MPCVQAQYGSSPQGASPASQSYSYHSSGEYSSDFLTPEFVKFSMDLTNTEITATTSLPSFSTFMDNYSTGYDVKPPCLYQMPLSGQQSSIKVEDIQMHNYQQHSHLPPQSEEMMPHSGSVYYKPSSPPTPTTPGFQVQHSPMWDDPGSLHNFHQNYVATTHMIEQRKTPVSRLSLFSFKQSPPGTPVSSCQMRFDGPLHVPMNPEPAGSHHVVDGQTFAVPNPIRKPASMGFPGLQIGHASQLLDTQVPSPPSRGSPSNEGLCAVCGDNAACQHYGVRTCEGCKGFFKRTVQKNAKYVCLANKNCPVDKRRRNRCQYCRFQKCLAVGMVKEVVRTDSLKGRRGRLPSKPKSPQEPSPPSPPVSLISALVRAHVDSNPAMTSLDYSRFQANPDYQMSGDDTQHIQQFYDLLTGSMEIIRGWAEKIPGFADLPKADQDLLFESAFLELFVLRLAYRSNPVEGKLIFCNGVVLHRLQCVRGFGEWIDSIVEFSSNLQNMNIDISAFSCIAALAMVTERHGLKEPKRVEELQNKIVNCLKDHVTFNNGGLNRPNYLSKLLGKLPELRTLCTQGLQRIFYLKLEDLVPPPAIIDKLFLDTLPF
Nuclear respiratory factor 1 (Homo sapiens), sequence (Q16656 whole entry, looked up): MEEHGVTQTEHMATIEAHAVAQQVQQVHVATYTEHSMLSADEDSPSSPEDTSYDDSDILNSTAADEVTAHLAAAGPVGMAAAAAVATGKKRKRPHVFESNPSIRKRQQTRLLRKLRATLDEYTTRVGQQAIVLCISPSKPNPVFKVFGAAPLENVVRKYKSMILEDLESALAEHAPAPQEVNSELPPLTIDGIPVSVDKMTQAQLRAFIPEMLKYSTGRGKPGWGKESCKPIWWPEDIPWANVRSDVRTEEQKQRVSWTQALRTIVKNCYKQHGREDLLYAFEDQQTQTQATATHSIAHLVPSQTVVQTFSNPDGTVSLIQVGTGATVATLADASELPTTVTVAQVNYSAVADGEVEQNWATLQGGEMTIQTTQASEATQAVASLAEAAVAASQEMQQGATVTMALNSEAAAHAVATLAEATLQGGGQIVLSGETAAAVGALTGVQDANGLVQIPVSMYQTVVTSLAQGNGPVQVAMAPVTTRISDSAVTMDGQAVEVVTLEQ
Glucocorticoid receptor (Homo sapiens), sequence (P04150 whole entry, looked up, the tested form may be a part): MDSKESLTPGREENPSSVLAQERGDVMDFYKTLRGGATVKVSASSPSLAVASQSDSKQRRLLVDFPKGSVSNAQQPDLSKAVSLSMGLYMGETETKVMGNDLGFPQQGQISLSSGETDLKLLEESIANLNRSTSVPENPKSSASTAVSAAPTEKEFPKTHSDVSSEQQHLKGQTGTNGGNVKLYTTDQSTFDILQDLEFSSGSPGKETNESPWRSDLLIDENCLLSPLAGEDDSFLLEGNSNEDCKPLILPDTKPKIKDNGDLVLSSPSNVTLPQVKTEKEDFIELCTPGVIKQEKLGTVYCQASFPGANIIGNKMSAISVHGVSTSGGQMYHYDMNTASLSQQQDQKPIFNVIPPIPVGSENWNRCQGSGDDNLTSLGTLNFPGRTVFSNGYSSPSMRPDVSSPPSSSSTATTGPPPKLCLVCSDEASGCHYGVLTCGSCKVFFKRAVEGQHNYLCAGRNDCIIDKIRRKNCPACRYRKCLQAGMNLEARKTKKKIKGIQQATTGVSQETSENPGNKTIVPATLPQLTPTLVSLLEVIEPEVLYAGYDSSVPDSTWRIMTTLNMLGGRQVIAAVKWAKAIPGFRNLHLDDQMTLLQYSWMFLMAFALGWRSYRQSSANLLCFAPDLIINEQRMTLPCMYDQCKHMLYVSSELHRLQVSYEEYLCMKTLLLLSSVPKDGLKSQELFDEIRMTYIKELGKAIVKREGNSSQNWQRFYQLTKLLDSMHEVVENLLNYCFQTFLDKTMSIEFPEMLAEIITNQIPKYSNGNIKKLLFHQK
Hepatocyte nuclear factor 4-alpha (Homo sapiens), sequence (P41235 whole entry, looked up, the tested form may be a part): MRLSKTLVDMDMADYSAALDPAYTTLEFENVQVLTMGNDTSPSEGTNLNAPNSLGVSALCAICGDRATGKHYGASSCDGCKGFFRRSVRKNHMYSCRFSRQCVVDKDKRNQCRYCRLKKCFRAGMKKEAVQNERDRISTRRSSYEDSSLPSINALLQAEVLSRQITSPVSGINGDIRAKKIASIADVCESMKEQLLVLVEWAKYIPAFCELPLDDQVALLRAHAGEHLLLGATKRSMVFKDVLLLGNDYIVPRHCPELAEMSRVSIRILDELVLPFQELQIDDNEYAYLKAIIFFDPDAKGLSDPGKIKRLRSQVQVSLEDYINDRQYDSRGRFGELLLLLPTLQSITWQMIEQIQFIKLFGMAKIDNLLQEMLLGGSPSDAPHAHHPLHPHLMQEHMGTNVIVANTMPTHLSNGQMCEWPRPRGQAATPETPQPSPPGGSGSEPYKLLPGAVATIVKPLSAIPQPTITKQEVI

Consider `OC(O)(C(F)C(O)(O)C(F)(F)F)C(F)(F)F`, for which the AC50 in [1] is 51.9 µM (active) and 25.8 µM (active); in assay [5], 194 µM (active); in assay [7], 61.9 µM (active) and 33 µM (active); in [16], 31.5 µM (active) and 19.1 µM (active). In addition, the outcome in assay [2], in [3], in assay [4], in assay [5], in assay [6] and in [8] was inactive. In addition, the outcome in assay [9], in assay [10], in [11], in [12], in assay [13] and in assay [14] was inactive. For the same compound, the call in assay [15] and in [17] was inactive.

`C=CCc1cc(S(=O)(=O)c2ccc(O)c(CC=C)c2)ccc1O`: the outcome in assay [1], in [2], in assay [7], in [18], in assay [8] and in assay [10] was inactive. Also, the outcome in [11], in assay [14], in assay [15] and in assay [17] was inactive. In addition, the AC50 in assay [3] is 9.12 µM (active); in [5], 2.06 µM (active); in assay [19], 33.4 µM (active).

Turning to `COS(C)(=O)=O`, the call in [1], in assay [2], in assay [3], in assay [5], in assay [7] and in assay [8] was inactive. Also, the compound was classed as inactive in assay [12], in assay [13], in [14] and in assay [17].

`Cc1ncc([C@@H](CCCCCCc2ccc3c(n2)NCCC3)CC(=O)O)cn1`: the call in assay [1], in [2], in assay [3], in assay [7], in assay [18] and in assay [8] was inactive. Further, the outcome in assay [11], in assay [12], in [20], in assay [13], in assay [15] and in assay [16] was inactive. The call in assay [17] and in [19] was inactive.

For `CCCCCCCCN(C)C`, the compound was classed as inactive in [1], in assay [2], in assay [5], in [6], in assay [7] and in assay [18]. Also, the result in assay [10], in [20], in assay [14], in assay [16], in assay [17] and in [19] was inactive. In assay [3], the AC50 was 0.00907 µM (active).
